Laboratory results from PubChem BioAssay.
Calls of active or inactive are those of the source. Unless noted, how the calls were made is not given here.

Columns and labels:
[1] = tested on: Wnt5a (protein binding on small-molecule microarray); assay: small molecules binding Wnt5a protein – biophysical, small-molecule microarray, 635/667 nm fluorescence, primary screen (AID 1142); settings: 635 nm fluorescence, higher = more signal;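 further: fluorescence read at 667 nm with signal to noise per printed feature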
[2] = ATP-based viability of Huh7 replicon cells – cell-based, CellTiter-Glo luminescence, basal, 48 h, cytotoxicity control for HCV replication inhibitor project, primary screen (AID 1143); settings: higher = more signal, called active from +8 up or from −8 down;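 further: Huh7 hepatoma cells carrying a hepatitis C replication reporter with no stimulus; test concentration not given here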
[3] = Pseudomonas biofilm growth suppression – PAO1 strain, BacTiter-Glo luminescence, LB-PBS, primary screen (AID 1144); settings: P. aeruginosa PAO1 biofilm, 12 h, higher = more signal
[4] = basal CRE-LacZ reporter activity in PC12 – cell-based, unstimulated, primary screen (AID 1145); settings: no forskolin, luminescence, 4.5 h, higher = more signal, called active from +8 up or from −8 down
[5] = forskolin-driven CRE-LacZ activity in PC12 – cell-based, CRE-LacZ reporter, forskolin-stimulated, primary screen (AID 1146); settings: luminescence, 4.5 h, higher = more signal, called active from +8 up or from −8 down;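 further: PC12 cells with 6xCRE LacZ reporter stimulated by forskolin 10 µM; beta-galactosidase reporter signal reflecting CREB driven transcription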
[6] = target: Streptavidin (Streptomyces avidinii) (UniProt P22629); assay: compounds binding control protein streptavidin – biophysical, small-molecule microarray, 635/667 nm fluorescence, artefact control for SMM compound annotation, primary screen (AID 1147); settings: higher = more signal;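 further: signal reflects streptavidin binding to arrayed compounds as a control protein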
[7] = probe aInhba binding on compound microarray – biochemical, small-molecule microarray, 635/667 nm fluorescence, primary screen (AID 1148); settings: higher = more signal;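 further: score merges 667nm spot fluorescence with signal-to-noise for antibody binding to printed compounds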
Torsin-1A (Homo sapiens) [8] = target: Torsin-1A (Homo sapiens) (UniProt O14656); assay: TOR1A wild-type binding on microarray – cell lysate, small-molecule microarray, lysate, 635/667 nm, primary screen (AID 1149); settings: COS7 hTOR1A-WT lysate, 635 nm fluorescence, higher = more signal
Torsin-1A (Homo sapiens) [9] = target: Torsin-1A (Homo sapiens) (UniProt O14656); assay: torsin A mutant lysate binding on microarrays – cell lysate, small-molecule microarray, COS7 lysate, 635/667 nm fluorescence, primary screen (AID 1150); settings: COS7 hTOR1A mutant lysate, 635 nm fluorescence, higher = more signal;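 further: score pools 667 nm emission and signal to noise measuring lysate protein binding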
[10] = tested on: Sonic hedgehog protein (Shh); assay: Sonic hedgehog microarray binding compounds – biochemical, small-molecule microarray, 635/667 nm fluorescence, primary screen (AID 1151); settings: 635 nm fluorescence, higher = more signal;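 further: Shh protein binding to compounds spotted on small-molecule microarray slides; score combines spot fluorescence intensity with signal-to-noise across triplicate slides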
[11] = optical density shifts of acrAB sulA E. coli – strain DRC41, OD650, 48 h, E. coli filamentation inducer project, primary screen (AID 1152); settings: higher = more signal, called active from +8 up or from −8 down;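 further: E. coli MC1000 strain DRC41 lacking acrAB efflux pump and sulA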
[12] = probe aLefty1 binding on compound microarray – biochemical, small-molecule microarray, 635/667 nm fluorescence, primary screen (AID 1153); settings: higher = more signal;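 further: score merges spot fluorescence with signal-to-noise ratio from the scanned slide images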
[13] = plasmodial surface anion channel blockers, osmotic lysis – cell-based, P. falciparum Indochina, OD700, 1 h, primary screen (AID 1154); settings: P. falciparum Indochina infected RBC osmotic lysis, higher = more signal, called active from +8 up or from −8 down
[14] = plasmodial surface anion channel blockers, osmotic lysis – cell-based, P. falciparum Indochina, OD700, 2 h, primary screen (AID 1155);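 further: lysis reports solute entry through the parasite surface anion channel PSAC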; settings: P. falciparum Indochina infected erythrocytes, higher = more signal, called active from +8 up or from −8 down
[15] = changes in parasitized red cell lysis, either direction – P. falciparum Indochina, OD700, 3 h, PSAC antagonist project, primary screen (AID 1156); settings: P. falciparum-infected erythrocytes, osmotic lysis, higher = more signal, called active from +8 up or from −8 down
[16] = plasmodial surface anion channel blockers, osmotic lysis – cell-based, P. falciparum Indochina, OD700, 18 h, primary screen (AID 1157); settings: P. falciparum Indochina infected erythrocytes, osmotic lysis OD700, 18 h; higher = more signal, called active from +8 up or from −8 down
[17] = S6 kinase pathway phospho-S6 level changes – cell-based, A549, cytoblot, luminescence, serum-stimulated, primary screen (AID 1158); settings: 5 h, higher = more signal;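 further: serum-stimulated A549 lung adenocarcinoma cells; signal is phosphorylated S6 detected by cytoblot immunostaining with HRP secondary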
[18] = target: NADPH oxidase 2 (Homo sapiens) (UniProt P04839); assay: compounds shifting NOX2 Amplex Red fluorescence – cell-based, HEK293-NOX2, PMA-stimulated, NOX inhibitor project, primary screen (AID 1159); settings: 45 min, higher = more signal, called active from +8 up or from −8 down; further: test concentration not given here
[19] = target: NADPH oxidase 4 (Homo sapiens) (UniProt Q9NPH5); assay: compounds shifting NOX4 Amplex Red fluorescence – cell-based, HEK293-NOX4, tetracycline-induced, NOX inhibitor project, primary screen (AID 1160); settings: HEK293-NOX4, Amplex Red H2O2 fluorescence, 45 min; higher = more signal, called active from +8 up or from −8 down
[20] = target: NADPH oxidase 5 (Homo sapiens) (UniProt Q96PH1); assay: compounds shifting NOX5 Amplex Red fluorescence – cell-based, HEK293-NOX5, NOX inhibitor project, primary screen (AID 1161); settings: HEK293-NOX5, ionomycin, 45 min, higher = more signal
Sequence of NADPH oxidase 5 (Homo sapiens) (Q96PH1 whole entry, looked up): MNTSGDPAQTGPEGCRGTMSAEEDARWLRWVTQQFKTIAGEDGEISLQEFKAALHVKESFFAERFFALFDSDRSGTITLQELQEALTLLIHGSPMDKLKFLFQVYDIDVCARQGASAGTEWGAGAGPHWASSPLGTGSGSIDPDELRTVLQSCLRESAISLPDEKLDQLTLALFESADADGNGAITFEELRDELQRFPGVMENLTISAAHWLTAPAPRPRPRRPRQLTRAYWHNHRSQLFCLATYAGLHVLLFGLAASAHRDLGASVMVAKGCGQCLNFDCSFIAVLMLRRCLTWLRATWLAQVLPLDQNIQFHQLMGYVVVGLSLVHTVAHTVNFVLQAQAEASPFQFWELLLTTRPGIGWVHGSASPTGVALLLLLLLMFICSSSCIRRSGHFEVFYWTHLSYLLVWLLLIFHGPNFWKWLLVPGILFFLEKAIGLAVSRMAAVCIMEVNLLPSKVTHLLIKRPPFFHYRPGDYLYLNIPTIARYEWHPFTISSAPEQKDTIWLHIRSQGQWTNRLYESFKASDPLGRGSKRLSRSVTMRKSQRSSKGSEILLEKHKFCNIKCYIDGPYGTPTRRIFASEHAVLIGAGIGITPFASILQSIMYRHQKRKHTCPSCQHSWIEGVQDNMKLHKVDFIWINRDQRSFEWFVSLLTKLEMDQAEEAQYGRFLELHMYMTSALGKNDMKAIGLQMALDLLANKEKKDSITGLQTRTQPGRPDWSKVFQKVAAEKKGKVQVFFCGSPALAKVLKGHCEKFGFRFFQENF

Sequence of NADPH oxidase 2 (Homo sapiens) (P04839 whole entry, looked up): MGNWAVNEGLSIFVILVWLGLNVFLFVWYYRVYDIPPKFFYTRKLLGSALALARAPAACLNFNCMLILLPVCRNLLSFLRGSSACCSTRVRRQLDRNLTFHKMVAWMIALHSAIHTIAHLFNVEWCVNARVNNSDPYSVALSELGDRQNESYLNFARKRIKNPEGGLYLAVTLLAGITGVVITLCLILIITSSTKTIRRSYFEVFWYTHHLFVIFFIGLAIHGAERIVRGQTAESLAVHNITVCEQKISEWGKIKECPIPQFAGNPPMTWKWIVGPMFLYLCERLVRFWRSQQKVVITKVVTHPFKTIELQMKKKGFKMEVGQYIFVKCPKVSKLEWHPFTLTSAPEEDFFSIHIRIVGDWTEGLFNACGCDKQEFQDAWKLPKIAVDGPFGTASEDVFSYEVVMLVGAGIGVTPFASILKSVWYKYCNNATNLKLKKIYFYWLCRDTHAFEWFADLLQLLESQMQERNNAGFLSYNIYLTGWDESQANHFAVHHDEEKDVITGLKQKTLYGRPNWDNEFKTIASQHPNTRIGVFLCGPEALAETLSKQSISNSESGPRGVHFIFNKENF
Sequence of Streptavidin (Streptomyces avidinii) (P22629 whole entry, looked up): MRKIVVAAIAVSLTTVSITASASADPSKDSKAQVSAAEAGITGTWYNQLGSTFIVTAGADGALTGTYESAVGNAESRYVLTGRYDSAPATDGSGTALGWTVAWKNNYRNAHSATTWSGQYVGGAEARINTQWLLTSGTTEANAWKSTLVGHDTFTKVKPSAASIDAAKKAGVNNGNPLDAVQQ
Sequence of Torsin-1A (Homo sapiens) (O14656 whole entry, looked up): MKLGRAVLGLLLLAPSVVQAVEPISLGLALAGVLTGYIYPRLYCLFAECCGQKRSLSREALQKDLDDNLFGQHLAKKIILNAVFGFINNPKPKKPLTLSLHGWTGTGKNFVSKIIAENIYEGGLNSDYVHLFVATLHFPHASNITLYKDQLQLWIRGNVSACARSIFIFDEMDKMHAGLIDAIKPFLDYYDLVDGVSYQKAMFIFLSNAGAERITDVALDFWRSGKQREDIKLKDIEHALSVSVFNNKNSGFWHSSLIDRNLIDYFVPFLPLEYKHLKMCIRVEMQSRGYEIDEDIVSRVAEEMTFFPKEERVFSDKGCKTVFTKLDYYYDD
Sequence of NADPH oxidase 4 (Homo sapiens) (Q9NPH5 whole entry, looked up): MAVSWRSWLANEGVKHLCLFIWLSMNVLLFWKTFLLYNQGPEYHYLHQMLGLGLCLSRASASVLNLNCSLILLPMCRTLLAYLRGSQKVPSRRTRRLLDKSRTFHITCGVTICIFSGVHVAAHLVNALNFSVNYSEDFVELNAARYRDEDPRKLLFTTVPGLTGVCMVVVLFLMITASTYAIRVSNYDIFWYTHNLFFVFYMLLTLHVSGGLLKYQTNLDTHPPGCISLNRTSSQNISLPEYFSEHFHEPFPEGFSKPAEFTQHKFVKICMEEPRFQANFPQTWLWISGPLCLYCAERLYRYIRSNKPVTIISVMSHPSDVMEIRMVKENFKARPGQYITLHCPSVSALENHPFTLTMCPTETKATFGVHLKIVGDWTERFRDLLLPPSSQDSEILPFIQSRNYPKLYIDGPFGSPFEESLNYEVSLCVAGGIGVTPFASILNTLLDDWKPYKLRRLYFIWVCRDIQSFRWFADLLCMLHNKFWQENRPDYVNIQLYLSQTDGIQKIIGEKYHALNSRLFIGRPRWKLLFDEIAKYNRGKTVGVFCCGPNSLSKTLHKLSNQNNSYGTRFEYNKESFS

Structure (SMILES) | composite z-score [1] | z-score [2] | z-score [3] | z-score [4] | z-score [5] | composite z-score [6] | composite z-score [7] | composite z-score (Torsin-1A (Homo sapiens) [8]) | composite z-score (Torsin-1A (Homo sapiens) [9]) | composite z-score [10] | z-score [11] | composite z-score [12] | z-score [13] | z-score [14] | z-score [15] | z-score [16] | z-score [17] | z-score [18] | z-score [19] | z-score [20]
O=C1c2ccccc2[C@](Cc2ccccc2I)(C(=O)NCC(F)(F)F)[C@H](c2ccc(CO)cc2)N1C1CCCCC1 | 0.2 | -0.772 (inactive) | 1.01 (inactive) | 0.324 (inactive) | 2.63 (inactive) | 1.1 | 0.029 | 0.365 | 0.936 | 0.176 | 1.25 (inactive) | 0.0686 | 7.04 (inactive) | 0.605 (inactive) | 2 (inactive) | 0.0361 (inactive) | 0.175 | -2.92 (inactive) | 0.179 (inactive) | 1.69
CC(C)[Si](C#C[Si](C(C)C)(C(C)C)C(C)C)(O[C@H](C)c1cn([C@H](CO)Cc2ccccc2)nn1)C(C)C | -0.0305 | -0.43 (inactive) | -1.52 (inactive) | -0.463 (inactive) | -0.531 (inactive) | 0.291 | -0.234 | 0.238 | 0.144 | 0.341 | 2.09 (inactive) | -0.212 | 0.532 (inactive) | 0.655 (inactive) | -0.116 (inactive) | 0.359 (inactive) | 0.479 | -1.96 (inactive) | 0.188 (inactive) | 0.0884
CC(C)C(=C=CC[C@H](O)c1ccc(OCCO)cc1)C[C@H](O)c1ccccn1 | 0.149 | -1.8 (inactive) | -0.576 (inactive) | 5.48 (inactive) | -1.06 (inactive) | -0.573 | -0.0986 | 0.743 | 0.995 | 0.823 | 0.839 (inactive) | -0.191 | 11.3 (active) | 2.04 (inactive) | 1.11 (inactive) | 0.945 (inactive) | 0.439 | 1.66 (inactive) | 0.926 (inactive) | -1.03
COC(=O)c1cn(C[C@@H](Cc2ccccc2)NC(=O)N[C@H](CO)CCc2oc(C(C)=O)c(C(=O)OC)c2C(=O)OC)nn1 | 0.173 | -0.102 (inactive) | 0.201 (inactive) | 1.5 (inactive) | -0.981 (inactive) | 0.304 | 0.108 | 0.658 | 0.268 | 1.93 | 0.555 (inactive) | 0.238 | 14.3 (active) | 2.29 (inactive) | 1.08 (inactive) | 0.872 (inactive) | 0.419 | 0.744 (inactive) | 1.01 (inactive) | 1.84
COc1ccc(CN(C2=CC[C@@]3(C(N)=O)C(=O)C(Cl)=C(Cl)C(=O)[C@@]3(C#N)C2)S(=O)(=O)c2ccc(Br)cc2)cc1 | -0.0312 | -3.6 (inactive) | -0.897 (inactive) | 33.6 (active) | 119 (active) | 0.62 | -0.0006 | 0.385 | 0.448 | -0.245 | 1.3 (inactive) | -0.0042 | 5.11 (inactive) | -1.24 (inactive) | -1.94 (inactive) | -2.3 (inactive) | 0.881 | 1.76 (inactive) | -0.275 (inactive) | 0.362
O=c1n(-c2ccccc2)c(=O)n2n1CC(COc1ccccc1)=C([C@H](O)CCc1ccccc1)[C@@H]2CO | -0.0748 | -2.16 (inactive) | -0.496 (inactive) | 1.49 (inactive) | -0.373 (inactive) | -0.275 | -0.0618 | 0.8 | -0.119 | 0.426 | 2.63 (inactive) | -0.315 | 16.8 (active) | 0.497 (inactive) | 0.076 (inactive) | -1.51 (inactive) | 1.02 | -0.878 (inactive) | -0.265 (inactive) | -0.682
CC(C)C(CO)N1C(=O)[C@@H]2C3C(=O)OCCC/C=C\[C@H]3OC23C=CCN(C(C)(C)C)C(=O)[C@@H]13 (stereo not given in full) | -0.0407 | -0.162 (inactive) | 1.19 (inactive) | -0.0778 (inactive) | -0.205 (inactive) | -0.542 | -0.231 | 0.16 | 0.3 | 0.5 | -0.69 (inactive) | -0.142 | 0.502 (inactive) | 0.488 (inactive) | 0.441 (inactive) | 0.478 (inactive) | -0.668 | 1.57 (inactive) | 0.339 (inactive) | 2.34
